{"source": "ChEMBL document CHEMBL3433997", "about": "“St. Jude Leishmania screening dataset” (2016)", "data": [{"target": "Glucose transporter (Leishmania mexicana) (UniProt O61059)", "assay": "ST_JUDE_LEISH: Cytotoxicity at 2uM final concentration against transgenic Leishmania Mexicana promastigotes LmGT2 that are glucose transport deficient and complemented with the L. Mexicana glucose transporter 2. Activity is measured by DNA content using SYBR green in vitro", "type": "functional", "units": {"inhibition": "%"}, "values": [{"smiles": "O=C(Nc1ccc2c(c1)OCO2)NC1CCN(c2ccnc(NCc3ccc(F)cc3)n2)CC1", "inhibition": 0.61}, {"smiles": "COc1ccccc1CCNc1nc(C)cc(N[C@@H](Cc2ccccc2)C(=O)NCc2cccs2)n1", "inhibition": 0.42}, {"smiles": "O=C(NCCCCCN1CCCN(C(=O)Nc2ccc(Cl)c(C(F)(F)F)c2)CC1)C1CC1c1ccc(Cl)c(Cl)c1", "note": "(stereo not given)", "inhibition": 0.24}, {"smiles": "O=C(/C=C/c1ccc(Cl)c(Cl)c1)N1CCC(CCN2CCC(c3c[nH]c4ccccc34)CC2)CC1", "inhibition": 0.41}, {"smiles": "O=C(/C=C/c1c[nH]c2ccccc12)NCCCCCN1CCC(c2c[nH]c3ccccc23)CC1", "inhibition": 1}, {"smiles": "Cc1cc(NC(=O)Nc2ccc(C#N)cc2)c2ccccc2n1", "inhibition": 0.95}, {"smiles": "COc1cc(C(=O)NC2CCN(Cc3ccccc3)CC2)ccc1-c1nc2cc(Cl)c(Cl)cc2[nH]1", "inhibition": 0.13}, {"smiles": "CN1CCC(NCc2ccc(-c3cccc(-c4nc5ccccc5[nH]4)c3)cc2)CC1", "inhibition": 1.64}, {"smiles": "CCCCCCNC(=O)C1Cc2c([nH]c3ccc(Br)cc23)C2(CCN(Cc3ccccc3)CC2)N1", "note": "(stereo not given)", "inhibition": 30.9}, {"smiles": "CCc1ccccc1OCCCON1C(=N)N=C(N)NC1(C)C", "inhibition": 29.2}, {"smiles": "CC(C)(C)c1ccc(-c2nnc(N)nc2N)cc1", "inhibition": 0.09}, {"smiles": "NC1=NC(c2ccccc2)N(c2ccccc2)C(N)=N1", "note": "(stereo not given)", "inhibition": -0.58}, {"smiles": "Oc1cccc(-c2nc(-c3cccc(I)c3)c(-c3ccc(-c4nc(-c5cccc(O)c5)[nH]c4-c4cccc(I)c4)cc3)[nH]2)c1", "inhibition": 4.57}, {"smiles": "Cc1cc(N2CCC(C)CC2)nc2cc(O)ccc12", "inhibition": 0.89}, {"smiles": "CC(C)C(C(=O)n1ncc2c3c(N)nc(N)nc3ccc21)C(C)C", "inhibition": 78.4}, {"smiles": "COc1cccc2c(NCc3ccccc3)nc(NCCCN3CCCCC3C)nc12", "note": "(stereo not given)", "inhibition": 13.1}, {"smiles": "Nc1nc(N)c2c3c(ccc2n1)NCCC3", "inhibition": -0.59}, {"smiles": "Cc1cc(NC(=O)Nc2ccc3ccn(C)c3c2)c2ccccc2n1", "inhibition": 8.87}, {"smiles": "Cc1ccnc(-n2c(C)cc(C=C3SC(=Nc4ccccc4)N(Cc4ccco4)C3=O)c2C)c1", "inhibition": 4.69}, {"smiles": "Fc1ccc2[nH]c(-c3ccc(-c4ccc(CN5CCCCC5)cc4)s3)nc2c1", "inhibition": 1.79}, {"smiles": "CCCCCCCN1CC[C@@H](CCCc2ccnc3ccc(OCCN4CCNCC4)cc23)[C@@H](CC)C1", "inhibition": 0.64}, {"smiles": "CC(C)(C)C(C)(C)Cc1ccc(O)c(CN2CCN(c3ccccc3)CC2)c1", "inhibition": -0.38}, {"smiles": "O=C(Nc1ccccc1)N(Cc1cccc(-c2cccc(CNCCc3ccccc3)c2)c1)C1CCN(Cc2ccccc2)CC1", "inhibition": 4.94}, {"smiles": "Cc1cccc2nc(-c3ccc(-c4ccc(CN5CCN(CC6CCCN(C)C6)CC5)cc4)s3)[nH]c12", "note": "(stereo not given)", "inhibition": 8.04}, {"smiles": "O=C(C=Cc1ccc(Cl)c(Cl)c1)NCCCCCN1CCC(CCCNC(=O)c2ccc3c(c2)OCO3)CC1", "inhibition": -3.71}, {"smiles": "COc1cccc(CCc2nc3c(N4CCC(Cc5ccccc5)CC4)cccc3n2CC2CNCCO2)c1", "note": "(stereo not given)", "inhibition": 8.5}, {"smiles": "CCNc1cc(C(=O)N[C@@H](Cc2ccc(Cl)cc2)[C@H](O)CNC2CCCCC2)cc(N2CCCCS2(=O)=O)c1", "inhibition": 1.39}, {"smiles": "CC(C)n1cc2c(ccc3nc(N)nc(N)c32)n1", "inhibition": 5.96}, {"smiles": "O=C(NC1CCCCC1)C1CCCN(C(=O)c2ccc(O)c(-c3ccc(Cl)c(Cl)c3)c2)C1", "note": "(stereo not given)", "inhibition": -0.03}, {"smiles": "CCN(CC)CCN(Cc1ccc(-c2ccc(Cl)s2)cc1)C(=O)Cn1c(CCc2cccc(F)c2F)nc(=O)c2ccccc21", "inhibition": 2.15}, {"smiles": "COc1ccccc1C1CCN(C2CCC(NC(=O)c3cc4cc(C(C)C)ccc4[nH]3)CC2)CC1", "note": "(stereo not given)", "inhibition": 9.55}, {"smiles": "Cc1cc(N[C@@H](CC(C)C)C(=O)NCCOc2ccccc2)nc(NCCc2ccccc2)n1", "inhibition": 2.69}, {"smiles": "CN1CCN(c2cc(-c3ccncc3)nc(-c3cccnc3)n2)CC1", "inhibition": 3}, {"smiles": "Oc1ccc2[nH]cc(C3CCN(CCC(c4ccccc4)c4ccccc4)CC3)c2c1", "inhibition": 4.21}, {"smiles": "CN(C)S(=O)(=O)c1ccc(N2CCN(CCC3(c4cccc(F)c4)CCN(C(=O)C(C)(C)C)CC3)CC2)c2nonc12", "inhibition": 2.89}, {"smiles": "CC(=O)Nc1cccc(-c2cnc(N)c3cc(-c4ccc5c(c4)OCO5)ccc23)c1", "inhibition": 5.76}, {"smiles": "CC(C)N1CCCN(C(=O)C2CCN(c3ccc(C(=O)N4CCCC4)cn3)CC2)CC1", "inhibition": 4.51}, {"smiles": "Cc1c(Cc2ccccc2)c(=O)oc2c(C)c3c(cc12)CN(CC(C)c1ccccc1)CO3", "note": "(stereo not given)", "inhibition": 5.8}, {"smiles": "CN1CCCCC1CCc1cc(C(=O)Nc2ccc(-c3ccc(O)cc3)cc2)ccc1O", "note": "(stereo not given)", "inhibition": -0.5}, {"smiles": "O=C(NC1CC1)c1cnc(N2CCC(OCc3ccccc3)CC2)c(Cl)c1", "inhibition": -1.03}]}]}
